For one experiment, the system named is ADCK1. Also noted: species or system human, MV4-11 + K-562 + COLO205 + SK-N-BE2 + OVCAR-8. The following applies: read-out: apparent Kd; compound concentrations: 100 nM and 1000 nM (sheet 'Samples'), CATDS: 0.14562784613858401; n = 1.
A further experiment concerns LIMK1. Also noted: species or system human, MV4-11 + K-562 + COLO205 + SK-N-BE2 + OVCAR-8. The following applies: read-out: apparent Kd; compound concentrations: 100 nM and 1000 nM (sheet 'Samples'), CATDS: 0.152053831473141; n = 1.
A further experiment concerns NEK1. Also noted: species or system human, MV4-11 + K-562 + COLO205 + SK-N-BE2 + OVCAR-8. The note with it: read-out: apparent Kd; compound concentrations: 100 nM and 1000 nM (sheet 'Samples'), CATDS: 0.19071251042520401; n = 1.
A further experiment concerns NEK3. Also noted: species or system human, MV4-11 + K-562 + COLO205 + SK-N-BE2 + OVCAR-8. The note with it: read-out: apparent Kd; compound concentrations: 100 nM and 1000 nM (sheet 'Samples'), CATDS: 0.104444124059675; n = 1.
The test system of the next experiment is PIK3CG. Also noted: species or system human, MV4-11 + K-562 + COLO205 + SK-N-BE2 + OVCAR-8. The following applies: read-out: apparent Kd; compound concentrations: 100 nM and 1000 nM (sheet 'Samples'), CATDS: 0.203728906999049; n = 1.
A further experiment concerns the target Q6ZSR9 (human, UniProt Q6ZSR9). Also noted: species or system MV4-11 + K-562 + COLO205 + SK-N-BE2 + OVCAR-8. The note with it: read-out: apparent Kd; compound concentrations: 100 nM and 1000 nM (sheet 'Samples'), CATDS: 0.122629729389454; n = 1.
The next experiment deals with ULK3. Also noted: species or system human, MV4-11 + K-562 + COLO205 + SK-N-BE2 + OVCAR-8. The following applies: read-out: apparent Kd; compound concentrations: 100 nM and 1000 nM (sheet 'Samples'), CATDS: 0.13028538158994399; n = 1.
The test system of the next experiment is ADCK3. Also noted: species or system human, MV4-11 + K-562 + COLO205 + SK-N-BE2 + OVCAR-8. The following applies: read-out: apparent Kd, n = 1.
The test system of the next experiment is AKT3. Also noted: species or system human, MV4-11 + K-562 + COLO205 + SK-N-BE2 + OVCAR-8. The following applies: read-out: apparent Kd; compound concentrations:100 nM and 1000 nM (sheet 'Samples'); n = 1.
The next experiment relates to BRAF. Also noted: species or system human, MV4-11 + K-562 + COLO205 + SK-N-BE2 + OVCAR-8. The note with it: read-out: apparent Kd, n = 1.
The next experiment relates to NNT. Also noted: species or system human, MV4-11 + K-562 + COLO205 + SK-N-BE2 + OVCAR-8. The note with it: read-out: apparent Kd; compound concentrations:100 nM and 1000 nM (sheet 'Samples'); n = 1.
The test system of a further experiment is RIPK2. Also noted: species or system human, MV4-11 + K-562 + COLO205 + SK-N-BE2 + OVCAR-8. The following applies: read-out: apparent Kd; compound concentrations:100 nM and 1000 nM (sheet 'Samples'); n = 1.
In the next experiment the test system is STK26. Also noted: species or system human, MV4-11 + K-562 + COLO205 + SK-N-BE2 + OVCAR-8. The note with it: read-out: apparent Kd; compound concentrations:100 nM and 1000 nM (sheet 'Samples'); n = 1.
Another experiment relates to MAP2K5. Also noted: species or system human, MV4-11 + K-562 + COLO205 + SK-N-BE2 + OVCAR-8. The following applies: read-out: apparent Kd; compound concentrations: 100 nM and 1000 nM (sheet 'Samples'), CATDS: 0.203043275988008; n = 1.
In another experiment the test system is PTK6. Also noted: species or system human, MV4-11 + K-562 + COLO205 + SK-N-BE2 + OVCAR-8. The following applies: read-out: apparent Kd; compound concentrations: 100 nM and 1000 nM (sheet 'Samples'), CATDS: 0.17376653089903399; n = 1.
A further experiment relates to RIPK3. Also noted: species or system human, MV4-11 + K-562 + COLO205 + SK-N-BE2 + OVCAR-8. The following applies: read-out: apparent Kd; compound concentrations: 100 nM and 1000 nM (sheet 'Samples'), CATDS: 9.1073681697651607E-2; n = 1.
A further experiment relates to TESK1. Also noted: species or system human, MV4-11 + K-562 + COLO205 + SK-N-BE2 + OVCAR-8. The following applies: read-out: apparent Kd; compound concentrations: 100 nM and 1000 nM (sheet 'Samples'), CATDS: 9.2639666275084007E-2; n = 1.
Another experiment has as its system ZAK. Also noted: species or system human, MV4-11 + K-562 + COLO205 + SK-N-BE2 + OVCAR-8. The note with it: read-out: apparent Kd; compound concentrations: 100 nM and 1000 nM (sheet 'Samples'), CATDS: 0.21269926478279999; n = 1.
Where [1] appears, read: compound concentrations:100 nM and 1000 nM (sheet 'Samples').

The structures appear in SMILES notation. Where two headings read alike, the source gives them in different places.

Q6ZSR9, sequence (Q6ZSR9 whole entry, looked up): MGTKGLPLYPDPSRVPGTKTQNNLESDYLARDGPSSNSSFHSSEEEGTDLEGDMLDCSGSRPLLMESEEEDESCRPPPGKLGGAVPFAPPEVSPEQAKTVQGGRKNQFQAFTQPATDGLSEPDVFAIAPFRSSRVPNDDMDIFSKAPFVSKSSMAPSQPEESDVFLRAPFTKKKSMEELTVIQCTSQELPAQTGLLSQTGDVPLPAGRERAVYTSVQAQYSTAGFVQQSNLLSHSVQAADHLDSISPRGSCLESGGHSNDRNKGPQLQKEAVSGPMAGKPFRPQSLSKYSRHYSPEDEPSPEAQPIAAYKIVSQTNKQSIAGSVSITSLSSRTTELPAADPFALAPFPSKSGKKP

Regarding `COc1cc(Nc2nccc(N3CCC(NS(=O)(=O)c4ccc(NC(C)=O)cc4)CC3)n2)cc(OC)c1OC` [GSK1379825A], the potency estimated from few doses was 1000 nM in the experiment on ADCK1; 921 nM in the experiment on LIMK1; 610 nM in the experiment on NEK1; 2360 nM with NEK3; 547 nM in the experiment with PIK3CG; 1490 nM with Q6ZSR9. In addition, the potency estimated from few doses in the experiment with ULK3 is 1280 nM.
With `CN(C)CCOc1ccc(-c2nc(-c3ccc4c(c3)CC/C4=N/O)c(-c3ccncc3)[nH]2)cc1` [SB-590885_KCGS], the potency estimated from few doses was 1150 nM in the experiment on ADCK3 (setting [1]); 1900 nM in the experiment with AKT3; 88.6 nM with BRAF (setting [1]); 1680 nM in the experiment on NNT; 679 nM in the experiment on RIPK2; 2210 nM in the experiment on STK26.
Regarding `CCCS(=O)(=O)Nc1ccc(F)c(-n2cc(-c3cncc(OC)c3)nn2)c1F` [BI00865461], the potency estimated from few doses with ADCK3 (compound concentrations: 100 nM and 1000 nM (sheet 'Samples'), CATDS: 9.7263378995511504E-2) was 1210 nM; in the experiment with BRAF (compound concentrations: 100 nM and 1000 nM (sheet 'Samples'), CATDS: 0.639948734699749) it was 7.45 nM; with MAP2K5 it was 70.4 nM; in the experiment on PTK6, 108 nM; in the experiment on RIPK3 it was 1790 nM; in the experiment with TESK1 it was 1610 nM. Further, the potency estimated from few doses in the experiment with ZAK was 62.5 nM.

The record behind these values is paper PMC11062922 (Nature Chemical Biology, 2023).
